Assay outcomes deposited in PubChem by National Center for Advancing Translational Sciences (NCATS).
A selection: hits, their analogues and other compounds. The true share with any hit is near 11%.
Vaccinia mCherry – inhibitors of vaccinia virus infection (mCherry reporter signal); Vaccinia virus mCherry reporter infection, fluorescence; Potency, µM (highest dose often 36.5 µM), for inactives: at the highest dose activity change, negative = inhibition, hits mostly inhibitors; AID 720579; 310,000 tested, 0.63% active; calls by dose curve; tested in A549 cells; further: on the % scale 0 is the no-effect control and ±100 the full control effect; nearly all actives have a fitted effect of over 35% in size
Vaccinia Venus – vaccinia inhibition (Venus reporter). Vaccinia virus Venus reporter expression, fluorescence. Potency, µM (highest dose often 36.5 µM), for the others: top-dose activity change, negative = inhibition, most hits filed as inhibitors. 330,000 tested, 0.46% active. AID 720580; calls by dose curve; tested in A549 cells; further: on the % scale 0 is the no-effect control and ±100 the full control effect; nearly all actives have a fitted effect of over 30% in size
Pf growth 48h – P. falciparum growth inhibition at 48 hours (one generation); AID 504832; Potency, µM (highest dose often 28.7 µM), without a hit: top-dose activity change, negative = inhibition, hits mostly inhibitors; 310,000 tested, 5.9% active; P. falciparum luciferase growth in erythrocytes, 48 h; further: on the % scale 0 is the no-effect control and ±100 the full control effect
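Here the parasites carry a stable luciferase gene and grow inside erythrocytes in Albumax-based RPMI medium with compound for one erythrocytic cycle. Activity is scored as loss of luminescent signal.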
NS1 function inh – blocks influenza NS1 protein function; Potency, µM (highest dose often 46.1 µM), inactives show top-dose activity, positive = more growth; 270,000 tested, 0.4% active; calls by dose curve; further: actives are rising curves; nearly all actives have a fitted effect of over 50% in size
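Read-out: OD600 growth recovery of NS1-expressing budding yeast. Cells grown overnight at 30C in -URA glucose medium, washed, resuspended and diluted 1:100 in 2% galactose assay medium, pH 6.0. Same strain lacking NS1 served as positive control.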
HCV inh – blocks hepatitis C virus; 340,000 tested, 3.4% active; AID 651820; Potency, µM (series often up to 41.8 µM), without a hit: at the highest dose activity change, negative = inhibition, actives largely listed as inhibitors; Huh7.5.1 HCVcc-Cre infection, luciferase reporter, 44 h; further: on the % scale 0 is the no-effect control and ±100 the full control effect
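HCVcc-Cre virus at an moi near 0.5 was added right after compound to cells cultured 4 h from seeding (1,000 cells/well). Luciferase activity was determined 44 h later, 15 min after substrate addition at RT.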
Pf growth 96h – P. falciparum growth inhibition at 96 hours; Potency, µM (series often up to 28.7 µM), inactives show at the highest dose activity change, negative = inhibition, actives largely listed as inhibitors; P. falciparum luciferase reporter growth, 96 h; 320,000 tested, 6.9% active; further: on the % scale 0 is the no-effect control and ±100 the full control effect
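Plates of compound plus infected erythrocytes (2% hematocrit, 0.05% parasitemia final) incubate 96 hours, 37 C, 5% CO2. Detection reagent added; reduced luminescence from the parasites' luciferase reporter flags inhibition.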
* marks the source's active call; other numbers are inactive results; [ ] = dose if it differs, or a comment. Unless noted, the call rests on the fitted dose curve; in most records, active means well fitted inhibition curve with a large enough effect; inconclusive means small, poorly fitted or top-dose-only effect, or another doubt; inactive means no such curve, though single readings can be large or run the other way. Potency means the concentration at half of the fitted maximal effect.

Screening Cc1cccc(/C=C/c2nc3ccccc3c(=O)[nH]2)c1 returned Vaccinia mCherry -22%, Vaccinia Venus -15%, Pf growth 48h -16%, NS1 function inh 2%, HCV inh -8% and Pf growth 96h -19%.
`CC(C)c1ccc2oc(=O)cc(CN3CCN(c4ccc(F)cc4)CC3)c2c1` gave Vaccinia Venus inconclusive, Pf growth 48h 13µM*, NS1 function inh -69% and HCV inh -1%.
Cc1ccc(S(=O)(=O)c2nc(-c3ccccc3)oc2SCC(=O)NCC2CCCO2)cc1 (stereo not drawn) was read as Vaccinia mCherry -10%, Vaccinia Venus -11%, Pf growth 48h 10µM*, NS1 function inh 14%, HCV inh 10µM* and Pf growth 96h 12µM*.
For COc1ccccc1CNC(=O)/C=C/c1ccc(S(=O)(=O)N2CCOCC2)cc1 the results were Vaccinia mCherry -2%, Vaccinia Venus 4%, Pf growth 48h inconclusive, HCV inh -12% and Pf growth 96h 4.7µM*.
Screening CC(=O)N1c2ccc(S(=O)(=O)NCC3CCC(C(=O)N4CCCC(C)C4)CC3)cc2CC1C (stereo not drawn) returned Vaccinia mCherry inactive[7.34 µM], Vaccinia Venus -13%[7.34 µM], Pf growth 48h inconclusive, NS1 function inh 12%, HCV inh -17% and Pf growth 96h 1.2µM*.
Cc1ccc(NC(=S)NCc2ccc(Cl)cc2)c(C)c1 was read as Vaccinia mCherry -29%, Vaccinia Venus -23%, Pf growth 48h 10µM*, NS1 function inh inconclusive, HCV inh inconclusive and Pf growth 96h inconclusive.
For O=C(c1cnn2c(C(F)(F)F)cc(-c3cccs3)nc12)N1CCCC1 the results were Pf growth 48h -1%, NS1 function inh 3%, HCV inh -8% and Pf growth 96h -22%.
Nc1nc(C(=O)N2CCOCC2)nn1C(=O)c1ccc(Cl)cc1 was read as Vaccinia mCherry -2%, Vaccinia Venus 3%, Pf growth 48h 17%, NS1 function inh -31%, HCV inh 26% and Pf growth 96h 10µM*.
Screening CCC(C)C(=O)N[C@@H](c1ccccc1)[C@@H](O)C(=O)O[C@H]1C[C@@]2(O)[C@@H](OC(=O)c3ccccc3)C3[C@](C)(C(=O)[C@H](OC(C)=O)C(=C1C)C2(C)C)[C@@H](O)C[C@H]1OC[C@@]31OC(C)=O (stereo partly drawn) returned Vaccinia mCherry -5%, Vaccinia Venus -23%, Pf growth 48h 0.47µM*, NS1 function inh -47%, HCV inh inconclusive and Pf growth 96h 0.23µM*.
For CCn1nc(C)c(CCN(C)C(=O)Nc2cccc(Cl)c2C)c1C the results were Vaccinia mCherry inactive and Vaccinia Venus -4%.
Screening CCCCNC(C(=O)Nc1ccc([N+](=O)[O-])cc1Br)c1ccccc1 (stereo not drawn) returned Vaccinia mCherry -2%, Vaccinia Venus -5%, Pf growth 48h 0%, NS1 function inh -7%, HCV inh 4% and Pf growth 96h 2%.
For Cc1ccc2nc(NC(=O)CSc3ncc(C(=O)Nc4ccccc4)c(=O)n3C)sc2c1 the results were Vaccinia mCherry inactive and Vaccinia Venus -6%.
`CCOC(CCNC(=O)c1cc2c(=O)[nH]c3ccccc3c2s1)OCC` gave Pf growth 48h -23%, NS1 function inh 2%, HCV inh -6% and Pf growth 96h 0%.
Screening CCn1c(SCCOc2ccccc2F)nc2ccccc21 returned Vaccinia mCherry inactive and Vaccinia Venus -9%.
Screening COc1ccc(CN2CCCCC2c2cccnc2)cc1C (stereo not drawn) returned Vaccinia mCherry -10%, Vaccinia Venus -20%, Pf growth 48h 13µM*, NS1 function inh -3%, HCV inh -25% and Pf growth 96h 27%.
For O=C1Cc2ccccc2N1c1c(Cl)cccc1Cl the results were Vaccinia Venus -11%, Pf growth 48h -29%, NS1 function inh 10%, HCV inh 7% and Pf growth 96h 3.3µM*.
Screening CC(C)C[C@@]12C(=O)N(c3cccc(Cl)c3)C(=O)N1[C@H](c1ccc(F)cc1)[C@@H]1C(=O)N(C3CCCCC3)C(=O)[C@@H]12 returned Vaccinia mCherry -22%, Vaccinia Venus -20%, Pf growth 48h 4.1µM*, HCV inh 16% and Pf growth 96h inconclusive.
C/C(=N/N1CCN(c2ccccn2)CC1)c1ccc([N+](=O)[O-])cc1 was read as Pf growth 48h 38%, NS1 function inh 9%, HCV inh -1% and Pf growth 96h 140%.
Screening Cn1c(N)c(C(=O)COC(=O)c2cc(-c3ccco3)nc3ccccc23)c(=O)n(C)c1=O returned Vaccinia mCherry -28%, Vaccinia Venus -2%, Pf growth 48h inconclusive, NS1 function inh inconclusive, HCV inh inconclusive and Pf growth 96h inconclusive.
For Cc1ccc(C(C)C)c(OCC(=O)NC(=S)Nc2ccccc2N2CCOCC2)c1 the results were Vaccinia mCherry -14%, Vaccinia Venus 0%, Pf growth 48h 41%, NS1 function inh inconclusive and Pf growth 96h -41%.
`Cc1cc(F)ccc1S(=O)(=O)Nc1ccccc1C(=O)Nc1ccccc1-c1nc2ccccc2[nH]1` gave Vaccinia mCherry inconclusive, Vaccinia Venus inconclusive, Pf growth 48h 9.3µM*, NS1 function inh 17%, HCV inh 7.9µM* and Pf growth 96h 1.9µM*.
For Cc1occc1-c1nnc(SCC(=O)NC2CC2)n1C the results were Pf growth 48h 35%, NS1 function inh 10%, HCV inh 9% and Pf growth 96h inconclusive.
C=Cc1ccc(N=Cc2ccc(N(C)C)cc2)cc1 was read as Vaccinia mCherry 19% and Vaccinia Venus -10%.
Screening CNC(=S)NNC(=O)c1sccc1OCc1cccc(C(F)(F)F)c1 returned Pf growth 48h inconclusive, NS1 function inh 4%, HCV inh 13% and Pf growth 96h 13µM*.
For Cc1ccccc1-c1noc(-c2ccccc2C(=O)N2CCCC2)n1 the results were Vaccinia Venus 0%, Pf growth 48h 4%, NS1 function inh -56%, HCV inh -22% and Pf growth 96h -16%.
`CC(=O)Nc1ccc(S(=O)(=O)NC(C)C(=O)NC(C)c2ccccc2)cc1` (stereo not drawn) gave Vaccinia mCherry -5%, Vaccinia Venus -5%, Pf growth 48h 0%, NS1 function inh 7%, HCV inh 19% and Pf growth 96h -1%.
COC(=O)C1=C(c2ccccc2OCc2ccccc2)C[C@@H]2CC[C@H]1N2C(=O)NCc1ccc(C(F)(F)F)cc1 was read as Vaccinia mCherry -14%, Vaccinia Venus inconclusive, Pf growth 48h 13µM*, HCV inh 10µM* and Pf growth 96h inconclusive.
Screening CC1CCN(S(=O)(=O)c2ccc(C(=O)Nc3ccccc3-c3nc4ccccc4[nH]3)cc2)CC1 returned Vaccinia mCherry -7%, Vaccinia Venus -19%, Pf growth 48h 4.1µM*, NS1 function inh -5%, HCV inh inconclusive and Pf growth 96h 7.4µM*.
`Fc1cccc(NC(=S)NCCc2ccccc2)c1` gave Vaccinia mCherry -6%, Vaccinia Venus -11%, Pf growth 48h 12%, NS1 function inh -24%, HCV inh -20% and Pf growth 96h 222%.
Screening O=C(CCN1C(=O)/C(=C/c2ccc(F)cc2)SC1=S)NC1CCS(=O)(=O)C1 (stereo not drawn) returned Vaccinia mCherry -22%, Vaccinia Venus 1%, Pf growth 48h -14%, NS1 function inh -1%, HCV inh 3% and Pf growth 96h inconclusive.
